Results on 24 sequences are retold here after the OligoGym collection.
Also: reference of the scale not given here.

The first experiment addresses C5orf51. The experiment is described as follows: pooled miR-30 sensor sort-seq; sequence = guide strand. Particulars: shRNA.
The sequence TTATTAGTGACATAACATCTGT yielded a sensor-assay potency score (higher = more potent) of -0.587.
Same read-out and setting: the value for TTAACTAAGTCTAAAAGCCTAG was -0.498.
TATCTTAATGTAATACCGCTGT gave a sensor-assay potency score (higher = more potent) of -0.406.
Same read-out and setting: the value for TTGTATTCCATTCTTGTTCTTT was -0.072.
Take TAGAACATGATTACACAGGATG: the sensor-assay potency score (higher = more potent) is -0.681.
The sequence AAAATCTTCATCTACTAGCTTG gave a sensor-assay potency score (higher = more potent) of -0.0873.
The same measure, in the same setting: under TATTAGTGACATAACATCTGTA stands 0.937; under TTTATCTTCATTACTCACTTGA, 1.06; under TTTAGCTGTGTCTAGATCTTGG, 0.753.
TTGATGGATTTGAACATTCTTT yielded a sensor-assay potency score (higher = more potent) of -0.74.
Same read-out and setting: the value for TTAACTGGATAGGACATCGATA was -1.18; that for TTCAATATCAGAACTTCTGTAA was 0.18.

For a further experiment, the target named is C5orf56. Described as above. Conditions: shRNA.
As to AACACTTGCTGAATAAATGAGT, the sensor-assay potency score (higher = more potent) is -0.962.
Same read-out and setting: under TTGTTCACTGCTGCATTGCTGC stands -0.868.
Turning to TTCACTGCTGCATTGCTGCCAT, the sensor-assay potency score (higher = more potent) was -0.146.
On the same count and under the same terms, under TTCTTTCCAGAATCTTGGCTGT stands 0.101; under TTGAAGATTCCCTTGGTGTGTT, 0.717; under TTGATGACGAGGAAAAAGGAGA, -0.938.
On the same count and under the same terms, under TTATAAGCTGCATGAGAGCAGG stands -0.803; under TTTCTTTCCAGAATCTTGGCTG, 0.311; under AAAGGAGACATTTCTTTCCAGA, -0.416.
TTTGAAGATTCCCTTGGTGTGT showed a sensor-assay potency score (higher = more potent) of -0.413.
On the same count and under the same terms, the value for AATCTTGGCTGTAAGCAGCAGA was -0.53.
Still for that read-out and setting: the value for TCCAATAGGCTACAAACTCTGG was -1.19.
